The structures appear in SMILES notation. The panel holds about 79,000 compounds, 15% with a hit somewhere; the sample as a whole holds those more often. Unmarked numbers belong to inactive results. Calls of active or inactive are those of the source. Rule as the data show it: active = growth inhibition above about 70%; inactive = the rest.

Test [1] is described as follows: NCI Yeast Anticancer Drug Screen. Data for the rad50 strain (AID 155).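 Also: 0% = growth of vehicle-only cultures of the same strain.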 The settings on record: S. cerevisiae rad50 strain growth inhibition; at 50.0 µM; active compounds read high. In a few lines:
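Vehicle-treated cultures provide the reference for the growth inhibition reported for compound-exposed, repair-deficient yeast.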

Test [2] can be described thus: NCI Yeast Anticancer Drug Screen. Data for the mec2-1 strain (AID 157). The settings on record: S. cerevisiae mec2-1 strain, at 50.0 µM, active compounds read high. The essentials:
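Cells of the genetically defined mec2-1 yeast strain are incubated with test compound. Inhibition of growth is calculated against vehicle-treated controls.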

A short description of test [3]: NCI Yeast Anticancer Drug Screen. Data for the sgs1 mgt1 strain (AID 161).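 Also: 0% = growth of cultures given vehicle only.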 The settings on record: S. cerevisiae sgs1 mgt1 strain, at 50.0 µM, active compounds read high. In a few lines:
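Read-out: growth inhibition vs vehicle controls. Cells: mutant yeast strain deficient in DNA damage repair.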

A short description of test [4]: NCI Yeast Anticancer Drug Screen. Data for the cln2 rad14 strain (AID 165).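 Also: 0% = growth equal to vehicle treated cultures.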 Particulars: S. cerevisiae cln2 rad14 strain, at 50.0 µM, active compounds read high. The essentials: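 The screen exposed genetically defined yeast (cln2 rad14) to test compounds and scored growth inhibition relative to vehicle-treated controls.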
Test [5] is described as follows: NCI Yeast Anticancer Drug Screen. Data for the bub3 strain (AID 167). The settings on record: S. cerevisiae bub3 mutant strain, at 50.0 µM, active compounds read high. The essentials: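 Mutant yeast screening strain plus compound; vehicle-treated cultures serve as the 0% inhibition reference.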
Test [6] is described as follows: NCI Yeast Anticancer Drug Screen. Data for the mlh1 rad18 strain (AID 175). The settings on record: S. cerevisiae mlh1 rad18 strain growth inhibition; at 50.0 µM; active compounds read high. In a few lines: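 Compound-treated yeast growth, normalised to vehicle controls. Strain bears defined DNA repair mutations.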

Consider `COC(=O)c1cccnc1F`, for which the growth inhibition is 3.9% in test [1]; -15.2% in test [2]; -14.7% in test [3]; -1.65% in test [4]; -30.2% in test [5]; -2.45% in test [6].
Turning to `O=C(Nc1ccc(Cl)cc1)c1ccc(C(=O)Nc2ccc(Cl)cc2)cc1`, the growth inhibition in test [1] is -12.9%; in test [2], -26.4%; in test [3], -20.1%; in test [4], 5.35%; in test [5], -6.4%; in test [6], -24.9%.
For `C(CCc1nnc2c(n1)CCCC2)Cc1nnc2c(n1)CCCC2`, the growth inhibition in test [1] was -7.6%; in test [2], -17.9%; in test [3], -1.05%; in test [4] it was -12.1%; in test [5] it was 10.1%; in test [6], -2.4%.
Regarding `O=C(NCc1ccco1)Nc1ccc(Cl)cc1`, the growth inhibition was -29.5% in test [1]; -0.8% in test [2]; 0.6% in test [3]; -51.4% in test [4]; 14.5% in test [5]; -2.7% in test [6].
For `Cc1ccccc1C(=O)NNC(=O)c1ccc2ccccc2c1`, the growth inhibition in test [1] was 7.3%; in test [2], -9.1%; in test [3] it was -3.9%; in test [4], 9.35%; in test [5], -13.2%; in test [6] it was -9.45%.
`CC1CC(C)(C)NC(C2CCC=CO2)O1` (stereo not given): the growth inhibition in test [1] is 5.2%; in test [2], -3.9%; in test [3], -7%; in test [4] it was -20.6%; in test [5], -18.6%; in test [6], 5.9%.
As to `COc1ccc(N=Cc2ccc(C=Nc3ccc(OC)cc3OC)cc2)c(OC)c1`, the growth inhibition in test [1] is 10.6%; in test [2] it was -21.6%; in test [3], 5.15%; in test [4], 7.7%; in test [5] it was -5.45%; in test [6], -1.9%.
Take `CC(=O)OCC1OC(n2c(Br)nc3c(N)ncnc32)C(O)C1O` (stereo not given): the growth inhibition is -3.35% in test [1]; -4.5% in test [2]; -16.4% in test [3]; -12.2% in test [4]; -0.7% in test [5]; -29.4% in test [6].
For `COC(=O)/C(=N/O)C(C(=O)OC)C(=O)C(=O)Nc1c(Cl)cc(C)cc1S(=O)(=O)O` (stereo not given), the growth inhibition in test [1] is 6.4%; in test [2], 4.35%; in test [3] it was -22.4%; in test [4], -14.1%; in test [5] it was -2.9%; in test [6], 8.15%.
As for `CC1(C)/C(=C/N=O)N(O)C(C)(C)N1O`, the growth inhibition was -26.9% in test [1]; -34.6% in test [2]; -43.8% in test [3]; 5.75% in test [4]; -35.9% in test [5]; -15.2% in test [6].
As for `O=C(C(CO)c1ccccc1)N1CCOCC1` (stereo not given), the growth inhibition in test [1] was -10.3%; in test [2], -15.4%; in test [3], -3.45%; in test [4], -23.4%; in test [5], 4.35%; in test [6] it was 2.55%.
On to `CCOC(=O)c1c(C#N)c2cnn(-c3ccccc3)c2n2cccc12`, for which the growth inhibition in test [1] was 14.1%; in test [2], 9.8%; in test [3] it was -2.25%; in test [4], -64.2%; in test [5], -8.25%; in test [6] it was 36.1%.
With `CCCc1c(O)c2ccccc2[nH]c1=O`, the growth inhibition in test [1] is 11.3%; in test [2], 11.7%; in test [3], -37.8%; in test [4], 14.7%; in test [5], 15.8%; in test [6], -8.3%.
Turning to `C=CCOC(=O)OCCOC(=O)OCC=C`, the growth inhibition in test [1] was 6.4%; in test [2] it was -4.7%; in test [3], -2.05%; in test [4] it was -1.55%; in test [5] it was 24.1%; in test [6] it was -1.55%.
In the case of `CC(=O)N1CCC23C(=O)CC4C(=CCOC5CC(=O)N(c6ccccc62)C3C54)C1` (stereo not given), the growth inhibition in test [1] is -19.1%; in test [2], -23.9%; in test [3], -4.5%; in test [4], 8.9%; in test [5], 3.55%; in test [6], -4.8%.
Turning to `CC(=O)[CH-]C(=O)c1ccccc1.CC(=O)[CH-]C(=O)c1ccccc1.CC12CC3(C)CC(C)(C1)CC([O-])(C2)C3.CC[O-].[Ti+4]`, the growth inhibition was 15.1% in test [1]; 21.8% in test [2]; 28.6% in test [3]; 23.8% in test [4]; 8.55% in test [5]; 18% in test [6].
As for `CC(=O)N(C(C)=O)n1c(Cc2ccc(Cl)cc2)nn(C(C)=O)c1=O`, the growth inhibition in test [1] was 7.85%; in test [2], -15.1%; in test [3], -9.2%; in test [4], 4.5%; in test [5], 10.7%; in test [6], -7.6%.
Regarding `COC(=O)c1cc([N+](=O)[O-])c(Sc2ncnc3nc[nH]c23)c([N+](=O)[O-])c1`, the growth inhibition was 53% in test [1]; 25.6% in test [2]; 24.4% in test [3]; 80% (active) in test [4]; 26.9% in test [5]; 34.8% in test [6].
With `CC(=O)NN(C)C(C)=O`, the growth inhibition in test [1] was 6%; in test [2], 27.3%; in test [3], -4.2%; in test [4], 12.4%; in test [5], 15.9%; in test [6], 10.5%.
On to `C/C(=N/O)c1sc(-c2nc(C)c(/C(C)=N\O)s2)nc1C`, for which the growth inhibition is -1.7% in test [1]; -19.3% in test [2]; 4.7% in test [3]; 4.85% in test [4]; -6.6% in test [5]; 3.05% in test [6].

The values are drawn from PubChem BioAssay (NCI).
